Reference: PubChem BioAssay AID1159580 (chemical genetic matrix, 2015)
Several values for one entry are separate records, joined by “and”; a condition that tells them apart may be missing. Equal values may be shown once. Hit rate of the full screen: of about 5,500 compounds, about 2,000 (36%) were called active. Another 18% or so got no clear call; they are omitted. No stated cut-off is given here; in the data, active means normalized growth mostly below about 0.91 (no sharp cut-off); inconclusive means no clear call, values can overlap the other calls; inactive means mostly above about 0.92. The list shows a part of the results.

Experiment: chemical genetic growth profiling, strain panel (AID 1159580);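 further: tested at 20 µM; growth read once vehicle control cultures reached saturation at 30 °C; 1 = growth at the plate median or of vehicle wells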
Settings: S. cerevisiae deletion strains, growth OD

Measured: normalized growth

O=C(O[C@@H]1Cc2c(O)cc(O)cc2O[C@@H]1c1cc(O)c(O)c(O)c1)c1cc(O)c(O)c(O)c1
0.798 (active) and 1.02 (inactive): locus YHR030C, strain SLT2, stronger effect = lower value
inactive: locus YBR021W, strain FUR4, stronger effect = lower value 1.01 | locus YBR171W, strain sec66, stronger effect = lower value 0.976 | locus YCL016C, strain dcc1, stronger effect = lower value 0.934 | locus YCL069W, strain vba3, stronger effect = lower value 0.94 | locus YCR088W, strain abp1, stronger effect = lower value 1.01 | locus YDL005C, strain med2, stronger effect = lower value 0.994 | locus YDL040C, strain nat1, stronger effect = lower value 0.979 | locus YDL185W, strain tfp1, stronger effect = lower value 0.994 | locus YDR001C, strain nth1, stronger effect = lower value 1 | locus YDR101C, strain arx1, stronger effect = lower value 0.966 | locus YDR159W, strain sac3, stronger effect = lower value 1.02 | locus YDR195W, strain ref2 0.905 | locus YDR318W, strain mcm21, stronger effect = lower value 0.951 | locus YDR392W, strain spt3, stronger effect = lower value 0.931 | locus YEL061C, strain CIN8 (second series), stronger effect = lower value 0.982 | locus YER016W, strain bim1, stronger effect = lower value 0.978 | locus YER110C, stronger effect = lower value 1.03 | locus YER155C, strain BEM2 (second series), stronger effect = lower value 0.893 | locus YER155C, strain BEM2, stronger effect = lower value 0.955 | locus YGL078C, strain dbp3, stronger effect = lower value 1.01 | locus YGL167C, strain pmr1, stronger effect = lower value 0.981 | locus YGL227W, strain vid30, stronger effect = lower value 1.02 | locus YGL240W, strain doc1, stronger effect = lower value 0.961 | locus YGR078C, strain PAC10, stronger effect = lower value 0.865 | locus YGR252W, strain gcn5, stronger effect = lower value 0.864 | locus YHR079C, strain IRE1 (second series), stronger effect = lower value 0.999 | locus YHR079C, strain IRE1, stronger effect = lower value 1.03 | locus YHR094C, strain hxt1, stronger effect = lower value 1.01 | locus YIL125W, strain kgd1, stronger effect = lower value 1 | locus YIR030C, strain dcg1, stronger effect = lower value 0.999 | locus YJL092W, strain hpr5, stronger effect = lower value 0.986 | locus YJL115W, strain asf1, stronger effect = lower value 0.988 | locus YJL129C, strain trk1, stronger effect = lower value 1.02 | locus YJL154C, strain vps35, stronger effect = lower value 0.992 | locus YJL168C, strain set2, stronger effect = lower value 0.998 | locus YJR066W, strain TOR1, stronger effect = lower value 0.936 | locus YKL009W, strain mrt4, stronger effect = lower value 1.04 | locus YKL068W, stronger effect = lower value 1 | locus YKL085W, strain MDH1 (second series), stronger effect = lower value 1.01 | locus YKL085W, strain MDH1, stronger effect = lower value 1.01 | locus YKL160W, strain elf1, stronger effect = lower value 0.936 | locus YKR001C, strain vps1, stronger effect = lower value 0.914 | locus YKR026C, strain gcn3, stronger effect = lower value 0.998 | locus YKR091W, strain srl3, stronger effect = lower value 0.996 | locus YLL041C, strain sdh2, stronger effect = lower value 0.962 | locus YLR102C, strain apc9, stronger effect = lower value 1.04 | locus YLR113W, strain HOG1, stronger effect = lower value 1.06 | locus YLR262C, strain YPT6, stronger effect = lower value 0.664 | locus YLR384C, strain iki3, stronger effect = lower value 0.94 | locus YML032C, strain rad52, stronger effect = lower value 1.01 | locus YML120C, strain ndi1, stronger effect = lower value 0.967 | locus YML124C, strain tub3, stronger effect = lower value 1 | locus YMR078C, strain ctf18, stronger effect = lower value 1.01 | locus YMR125W, strain sto1, stronger effect = lower value 1.07 | locus YMR129W, stronger effect = lower value 0.973 | locus YNL183C, strain NPR1, stronger effect = lower value 0.968 | locus YNL248C, strain rpa49, stronger effect = lower value 0.952 | locus YNL250W, strain rad50, stronger effect = lower value 1.02 | locus YNL271C, strain bni1, stronger effect = lower value 1 | locus YNL298W, strain CLA4, stronger effect = lower value 1 | locus YNL307C, strain MCK1, stronger effect = lower value 0.99 | locus YNL322C, strain KRE1 (second series), stronger effect = lower value 1.04 | locus YNR049C, strain mso1, stronger effect = lower value 0.986 | locus YOL012C, strain htz1 0.219 | locus YOL147C, strain pex11, stronger effect = lower value 0.97 | locus YOR136W, strain idh2, stronger effect = lower value 0.966 | locus YOR144C, strain elg1, stronger effect = lower value 0.971 | locus YOR231W, strain MKK1, stronger effect = lower value 1.02 | locus YOR290C, strain snf2, stronger effect = lower value 0.894 | locus YOR316C, strain cot1, stronger effect = lower value 1.02 | locus YPL078C, strain atp4, stronger effect = lower value 0.947 | locus YPL240C, strain hsp82, stronger effect = lower value 0.98 | locus YPL256C, strain CLN2, stronger effect = lower value 1.05 | locus YPR119W, strain clb2, stronger effect = lower value 1.02 | locus YPR141C, strain kar3, stronger effect = lower value 0.995 | locus YPR163C, strain tif3, stronger effect = lower value 1.01 | locus YPR167C, strain met16, stronger effect = lower value 0.951
active: locus YAL021C, strain ccr4, stronger effect = lower value 0.284 | locus YAL026C, strain drs2, stronger effect = lower value 0.781 | locus YAL030W, strain snc1, stronger effect = lower value 0.874 | locus YBL061C, strain skt5, stronger effect = lower value 0.77 | locus YBR009C, strain hhf1, stronger effect = lower value 0.823 | locus YBR023C, strain chs3, stronger effect = lower value 0.746 | locus YBR229C, strain ROT2, stronger effect = lower value 0.889 | locus YBR231C, strain swc5, stronger effect = lower value 0.688 | locus YBR279W, strain paf1, stronger effect = lower value 0.821 | locus YCL011C, strain gbp2, stronger effect = lower value 0.855 | locus YCL029C, strain bik1, stronger effect = lower value 0.866 | locus YCL061C, strain MRC1, stronger effect = lower value 0.913 | locus YDL035C, strain GPR1, stronger effect = lower value 0.333 | locus YDL074C, strain BRE1, stronger effect = lower value 0.576 | locus YDL101C, strain DUN1, stronger effect = lower value 0.385 | locus YDL192W, strain arf1, stronger effect = lower value 0.872 | locus YDR069C, strain doa4, stronger effect = lower value 0.413 | locus YDR137W, strain rgp1, stronger effect = lower value 0.839 | locus YDR162C, strain NBP2, stronger effect = lower value 0.14 | locus YDR297W, strain sur2, stronger effect = lower value 0.832 | locus YDR334W, strain swr1, stronger effect = lower value 0.837 | locus YDR335W, strain msn5, stronger effect = lower value 0.879 | locus YDR388W, stronger effect = lower value 0.929 | locus YDR502C, strain sam2, stronger effect = lower value 0.855 | locus YEL003W, strain gim4, stronger effect = lower value 0.85 | locus YEL037C, strain rad23, stronger effect = lower value 0.905 | locus YER015W, strain faa2, stronger effect = lower value 0.682 | locus YER111C, strain swi4, stronger effect = lower value 0.845 | locus YER167W, strain BCK2, stronger effect = lower value 0.801 | locus YFR010W, strain ubp6, stronger effect = lower value 0.865 | locus YGL086W, strain mad1, stronger effect = lower value 0.776 | locus YGL173C, strain kem1, stronger effect = lower value 0.567 | locus YGL248W, strain PDE1, stronger effect = lower value 0.536 | locus YGL253W, strain hxk2, stronger effect = lower value 0.794 | locus YGR135W, strain pre9, stronger effect = lower value 0.861 | locus YHR013C, strain ard1, stronger effect = lower value 0.663 | locus YHR027C, strain rpn1, stronger effect = lower value 0.52 | locus YHR129C, strain ARP1, stronger effect = lower value 0.586 | locus YHR142W, strain chs7, stronger effect = lower value 0.749 | locus YHR200W, strain rpn10, stronger effect = lower value 0.855 | locus YIL066C, strain RNR3, stronger effect = lower value 0.176 | locus YIL073C, strain SPO22, stronger effect = lower value 0.226 | locus YJL095W, strain BCK1 (second series), stronger effect = lower value 0.882 | locus YJL134W, strain LCB3, stronger effect = lower value 0.914 | locus YJL164C, strain tpk1, stronger effect = lower value 0.808 | locus YJL166W, strain qcr8, stronger effect = lower value 0.744 | locus YJL187C, strain SWE1 (second series), stronger effect = lower value 0.29 | locus YJL187C, strain SWE1, stronger effect = lower value 0.837 | locus YJR043C, strain POL32, stronger effect = lower value 0.317 | locus YJR075W, strain HOC1, stronger effect = lower value 0.704 | locus YKL190W, strain CNB1, stronger effect = lower value 0.26 | locus YLL001W, strain dnm1, stronger effect = lower value 0.897 | locus YLL026W, stronger effect = lower value 0.899 | locus YLR027C, strain aat2, stronger effect = lower value 0.829 | locus YLR039C, strain RIC1, stronger effect = lower value 0.331 | locus YLR058C, strain SHM2, stronger effect = lower value 0.373 | locus YLR221C, strain rsa3, stronger effect = lower value 0.87 | locus YLR258W, strain gsy2, stronger effect = lower value 0.898 | locus YLR262C, strain YPT6 (second series), stronger effect = lower value 0.835 | locus YLR268W, strain sec22, stronger effect = lower value 0.832 | locus YLR320W, strain mms22, stronger effect = lower value 0.877 | locus YLR330W, strain CHS5, stronger effect = lower value 0.776 | locus YLR342W, strain FKS1 (second series), stronger effect = lower value 0.297 | locus YLR342W, strain FKS1, stronger effect = lower value 0.649 | locus YLR357W, strain rsc2, stronger effect = lower value 0.704 | locus YLR370C, strain arc18, stronger effect = lower value 0.89 | locus YLR371W, strain rom2, stronger effect = lower value 0.677 | locus YLR418C, strain cdc73, stronger effect = lower value 0.625 | locus YML016C, strain PPZ1, stronger effect = lower value 0.114 | locus YMR058W, strain fet3, stronger effect = lower value 0.174 | locus YMR205C, strain PFK2, stronger effect = lower value 0.821 | locus YMR223W, strain ubp8, stronger effect = lower value 0.887 | locus YMR231W, strain pep5, stronger effect = lower value 0.496 | locus YMR307W, strain GAS1, stronger effect = lower value 0.429 | locus YNL067W, strain RPL9B, stronger effect = lower value 0.692 | locus YNL071W, strain lat1, stronger effect = lower value 0.878 | locus YNL128W, strain TEP1, stronger effect = lower value 0.13 | locus YNL153C, strain GIM3, stronger effect = lower value 0.665 | locus YNL209W, strain ssb2, stronger effect = lower value 0.44 | locus YNL233W, strain BNI4, stronger effect = lower value 0.651 | locus YNL322C, strain KRE1, stronger effect = lower value 0.26 | locus YNR052C, strain pop2, stronger effect = lower value 0.861 | locus YOL006C, strain TOP1, stronger effect = lower value 0.324 | locus YOR001W, strain rrp6, stronger effect = lower value 0.875 | locus YOR061W, strain CKA2, stronger effect = lower value 0.484 | locus YOR069W, strain VPS5, stronger effect = lower value 0.526 | locus YOR070C, strain gyp1, stronger effect = lower value 0.767 | locus YOR080W, strain dia2, stronger effect = lower value 0.754 | locus YOR083W, strain WHI5, stronger effect = lower value 0.882 | locus YOR106W, strain vam3, stronger effect = lower value 0.316 | locus YOR184W, strain ser1, stronger effect = lower value 0.808 | locus YOR265W, strain rbl2, stronger effect = lower value 0.912 | locus YOR270C, strain vph1, stronger effect = lower value 0.499 | locus YPL051W, strain arl3, stronger effect = lower value 0.539 | locus YPL055C, strain LGE1, stronger effect = lower value 0.249 | locus YPL106C, strain sse1, stronger effect = lower value 0.762 | locus YPL241C, strain CIN2, stronger effect = lower value 0.741 | strain wtn01, stronger effect = lower value 0.832
0.148 (active) and 1.01 (inactive): locus YJL095W, strain BCK1, stronger effect = lower value
